Holding throughout (experiment): NCI-60 one-dose screen, 48 h (100 = growth as untreated, 0 = no growth, -100 = all killed)
Settings in all cases: 10 µM unless noted

The subject of assay [1] is SR leukemia.
The subject of assay [2] is RPMI-8226 leukemia.
Assay [3] has as its system OVCAR-8 ovarian.
Assay [4] has as its system OVCAR-5 ovarian.
The test system of assay [5] is OVCAR-4 ovarian.
Assay [6] concerns SK-OV-3 ovarian.
The subject of assay [7] is IGROV1 ovarian.
Assay [8] relates to HS 578T breast.
In assay [9] the test system is NCI/ADR-RES ovarian.
Assay [10] concerns T-47D breast.
Assay [11] deals with BT-549 breast.
In assay [12] the test system is MDA-MB-435 melanoma.
The subject of assay [13] is SW-620 colon.
For assay [14], the system named is MCF7 breast.
Assay [15] has as its system HCT-116 colon.
For assay [16], the system named is HCC-2998 colon.
In assay [17] the test system is KM12 colon.

Compounds without any hit were thinned out: in the full panel of roughly 83,000, 20% have a hit.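 Cells were grown in 96-well plates and exposed to the test compound at a single concentration for 48 hours; results are reported as percent growth, with values below 10 considered active.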 A number with no mark means an inactive call. The source made the active and inactive calls.

With `NS(=O)(=O)c1ccc(-n2cc(CN3CCCCC3)nn2)cc1`, the growth in assay [1] is 93.7%; in [2], 107%; in [3], 105%; in assay [4], 105%; in assay [5] it was 105%; in [6], 122%. The growth in assay [7] is 104%; in [8], 100%; in assay [9] it was 109%; in [10], 110%; in assay [11], 108%; in [12] it was 106%. In addition, the growth in [13] was 106%; in assay [14], 96.9%; in assay [15], 107%; in assay [16], 106%; in assay [17] it was 95.3%.
On to `Cc1ccc(C2=NN(C)C(=O)C3(CCCC3)C2)cc1`, for which the growth is 113% in [1]; 111% in assay [2]; 102% in assay [3]; 102% in assay [4]; 106% in assay [5]; 110% in assay [6]. Besides, the growth in assay [7] is 110%; in [8] it was 109%; in assay [9], 102%; in assay [10], 102%; in assay [11], 117%; in assay [12], 107%. In addition, the growth in assay [13] is 103%; in assay [14], 89.8%; in assay [15], 104%; in [16], 110%; in [17], 104%.
`c1n[nH]cc1-c1nc2ccc3[nH]ncc3c2c2c1CCCC2`: the growth in assay [1] was -9.78% (active); in [2], 41.5%; in [3], 23.5%; in assay [4], 43.9%; in assay [5], 54.1%; in assay [6] it was -19.6% (active). For the same molecule, the growth was 20.8% in assay [7]; -4.89% (active) in [8]; 51.1% in assay [9]; 15.7% in assay [10]; -18.9% (active) in assay [11]; 1.93% (active) in [12]. In addition, the growth in assay [13] is 6.24% (active); in [14] it was 3.93% (active); in assay [15], -3.08% (active); in assay [16], 33.5%; in [17] it was 5.28% (active).
For the molecule `CCOc1cccc(-c2nc3sccn3c2-c2ccnc(S(C)(=O)=O)n2)c1`, the growth in assay [1] is 68.2%; in [2], 97.1%; in assay [3], 102%; in assay [4], 106%; in assay [5], 87%; in [6], 112%. The growth was 94.2% in [7]; 102% in assay [8]; 103% in assay [9]; 65.8% in assay [10]; 122% in assay [11]; 95% in assay [12]. Also, the growth is 103% in [13]; 36% in assay [14]; 92.6% in assay [15]; 80.8% in assay [16]; 87.6% in assay [17].
For `Fc1ccc(-c2cc3nc(C(Cl)Cl)nc(-c4ccco4)n3n2)cc1`, the growth in [1] was 64.8%; in assay [2], -31.5% (active); in [3], 10.4%; in [4], -13.7% (active); in assay [5] it was 17.7%; in assay [6], 18.8%. In addition, the growth in [7] was 74.3%; in [8], -6.45% (active); in [9] it was -18.9% (active); in assay [10] it was 7.31% (active); in assay [11], 82.4%; in assay [12] it was -1.86% (active). Also, the growth in assay [13] was 3.29% (active); in [14], -8.71% (active); in assay [15], -36.8% (active); in [16], -69.1% (active); in assay [17] it was -24.5% (active).
Turning to `Cc1cc(-c2ccc(Cl)cc2)n(Cc2nnc(SCC(=O)Nc3ccc(S(N)(=O)=O)cc3)n2-c2ccc([N+](=O)[O-])cc2)n1`, the growth is 72.5% in [1]; 64.3% in assay [2]; 88.7% in [3]; 98.5% in assay [4]; 86.5% in [5]; 112% in assay [6]. Besides, the growth is 96.9% in [7]; 96.7% in [8]; 84.3% in assay [9]; 70.3% in [10]; 116% in [11]; 87.4% in assay [12]. Further, the growth in assay [13] was 84.5%; in assay [14], 58%; in [15], 60.9%; in assay [16], 97.8%; in [17], 79.6%.
As to `COc1ccc(CCN2C(=O)CSC2=S)cc1`, the growth is 65.8% in assay [1]; 33.3% in assay [2]; 102% in [3]; 95.7% in [4]; 92.8% in assay [5]; 111% in assay [6]. Further, the growth in assay [7] is 109%; in assay [8], 99.4%; in assay [9], 98.4%; in [10], 50.7%; in assay [11], 112%; in assay [12], 77.6%. In addition, the growth was 61.3% in [13]; 24.2% in assay [14]; 84.6% in [15]; 110% in [16]; 6.12% (active) in [17].
`COc1cc(-c2nc(SC(C)C)n(C(C)C)c(=O)c2C#N)ccc1OCc1ccccc1`: the growth in assay [1] was 39.9%; in assay [2], 78.4%; in assay [3], 77%; in assay [4], 93.2%; in [5], 4.7% (active); in assay [6], 103%. Moreover, the growth in assay [7] was 67.1%; in assay [8], 70.1%; in [9] it was 76%; in assay [10] it was 52.6%; in assay [11], 93.8%; in [12], 85%. The growth was 52.4% in [13]; 75.3% in assay [14]; 42.9% in assay [15]; 87.6% in assay [16]; 95.1% in assay [17].
Turning to `CCNC(=O)N1CCc2cc(OC)c(OCCc3ccc(OC)cc3)cc2C1c1ccc(Cl)cc1C` (stereo not drawn), the growth in assay [1] was 6.29% (active); in [2] it was 20%; in assay [3], 27.3%; in assay [4] it was 32.9%; in assay [5], 51.7%; in assay [6], 54.9%. Further, the growth is 23.4% in assay [7]; 1.75% (active) in assay [8]; 13.5% in assay [9]; 57% in assay [10]; -1.91% (active) in assay [11]; 15.9% in assay [12]. Moreover, the growth in [13] was 21.4%; in assay [14] it was 16.3%; in [15] it was 9.84% (active); in assay [16] it was 17.1%; in assay [17] it was 16.5%.

Values taken from PubChem BioAssay (NCI).
